According to ChEMBL document CHEMBL3988442, “University of Dundee, Small-Polar-MMV Screening Library” (2021):
Hit rate of the full screen: of about 48,000 compounds, about 13,000 (27%) showed an effect of 50% or more. The list shows a part of the results.

Each molecule was assayed on Wolbachia pipientis (assay: Anti-Wolbachia Cell-Based Screen). Settings: 5 µM.
Format: functional
Design: scale not given: in the data most compounds retested in dose-response had high values

SMILES | Percent Effect
COC(C(=O)NCc1c(C)nc2cc(=O)[nH]n2c1C)c1ccccc1 (stereo unspecified) | -2.131%
COc1ccc(CN(C)c2nc3c(cnn3C)c(=O)[nH]2)c(OC)c1 | -2.005%
COCC(=O)N1CCCC(C)(c2nncn2C)C1 (stereo unspecified) | 100.7%
Cc1cnn(CC2CCCN2C(=O)c2cc3ccccc3[nH]c2=O)c1 (stereo unspecified) | -0.3129%
Cc1cc(C)c(CCNC(=O)CN2CCCN(C(N)=O)CC2)c(C)c1 | 7.662%
Cc1ccc(N(C)CC(O)COCc2ccccc2F)c(C)c1 (stereo unspecified) | 0.5576%
Cc1ccc(C(=O)N2CCC(c3nccn3Cc3ccncc3)CC2)s1 | -4.938%
CC(C)Oc1cc(N2CC[C@@H](N3CCOCC3)[C@H](O)C2)nc(N)n1 | -17.76%
Cc1cc(-c2ccc(=O)n(CCNC(=O)C3CCC3)n2)c(C)o1 | 82.02%
Cn1cc(C2CCCN2C(=O)c2ccc(Br)o2)cn1 (stereo unspecified) | -1.087%
CCc1nc(NC(=O)Cc2csc(-c3nnc[nH]3)n2)sc1C | 3.287%
CCC(CC)Cn1ncc(N2CCOCC2)cc1=O | 7.831%
CC(C)(C)C1CCC(NCCN2CCOCC2)CC1 (stereo unspecified) | -13.34%
COCC1CCN(CCOc2ccc(C#N)cc2OC)CC1 | -11.6%
O=C(CCc1cccs1)NCC1CCCN1c1cccnn1 (stereo unspecified) | -0.2437%
CN(CCc1ccncc1)c1cnn(C)c(=O)c1Br | 103%
Cc1ncsc1CN1C[C@@H]2CCCO[C@@H]2[C@H](N(C)C(C)C)C1.O=C(O)C(F)(F)F.O=C(O)C(F)(F)F | -15.14%
CS(=O)(=O)c1cccc(Cl)c1C(=O)NCCN1C(=O)CCC1=O | -4.304%
Cc1cc2nc(C(C)C)cc(NCCc3ccncc3)n2n1 | 142%
CCN(CC)S(=O)(=O)N1C[C@@H](O)[C@H](Oc2cccc(F)c2)C1 | 71.42%
CCC1CN(c2cnn(-c3ccccc3)c(=O)c2Cl)CCO1 (stereo unspecified) | 4.552%
CC1(C(=O)N2CCC(n3cc(C4(O)CCCC4)nn3)CC2)CCCCC1 | -2.498%

SMILES | Percent Effect
Cc1nc(NC(=O)NC2CC(=O)N(C(C)C)C2)nn1C(C)C (stereo unspecified) | -10.65%
CCOc1ccc(C(=O)N2Cc3cnc(CC)nc3C2)o1 | -12.82%
Cc1cc(C)c(CNC(=O)NCC2CCCO2)c(=O)[nH]1 (stereo unspecified) | -10.27%
CN(C)C(=O)N1C[C@@H]2CC[C@H](C1)N(C(=O)CCCn1cncn1)C2 | -23.9%
Cc1cc(=O)c(C(=O)N2CCC(C(O)Cc3ccccc3)CC2)c(C)[nH]1 (stereo unspecified) | 97.46%
COC(=O)c1cccc(-c2c[nH]c(C)n2)c1 | -9.245%
O=C1CNc2ncnc(Nc3cnn(Cc4ccccc4F)c3)c2N1 | 112.6%
CCCc1nnsc1C(=O)NCC1CCN(C(=O)c2ccncc2)CC1 | 2.794%
CCn1cc(CN2CCCC(CO)(CCc3ccccc3)C2)c(C)n1 (stereo unspecified) | -0.5849%
CC1CCCN(Cc2ccc(CNC(=O)NCc3ccncc3)cc2)C1 (stereo unspecified) | -7.368%
CN(C)CCO[C@@H]1CC[C@H]2[C@H]1OCCN2C(=O)c1ccnnc1.O=C(O)C(F)(F)F | 98%
CCn1cc(NC(=O)NCCN2CCc3ccccc3C2)cn1 | 123.6%
CC(C)Cc1noc(CN2CCN(C(=O)c3ccco3)CC2)n1 | -2.17%
CCC(CNC(=O)c1ccccc1Br)N1CCc2ccccc2C1 (stereo unspecified) | -9.585%
Cc1cc(C)c(C(=O)Nc2cccc(CN3CCC(CO)CC3)c2)o1 | 132.4%
Cc1cc(C(=O)N2C[C@@H]3COC[C@]3(c3nnc(C4CC4)o3)C2)on1 | -20.3%
O=S(=O)(NCC1CCN(c2cnccn2)CC1)c1cccs1 | 107.7%
CCOc1ncnc2c1CCN(C(=O)NCc1cccnc1)CC2.O=C(O)C(F)(F)F | 0.188%
CC(C)CN1C(=O)C2(CCN(CC3CCOCC3)C2)c2ccccc21.O=C(O)C(F)(F)F (stereo unspecified) | 3.565%
CC(CCN1CCn2nc(CNC(=O)N(C)C)cc2C1)c1ccccc1 (stereo unspecified) | -9.419%
O=C(O)c1cc(S(=O)(=O)Nc2cccc(F)c2F)cc2c1OCCO2 | 134.3%
CCCc1nccn1CCn1cnc2ccsc2c1=O | -10.48%

SMILES | Percent Effect
CS(=O)(=O)N1CCCC(C(=O)Nc2cnn(COCC(F)(F)F)c2)C1 (stereo unspecified) | 96.9%
COc1ccc(N2CCC(C(=O)/N=c3/[nH]ccs3)CC2)nn1 | 7.434%
Cc1cc(NC(=O)Cn2ccc(-c3ccc4c(c3)OCO4)n2)n(C)n1 | 140.3%
O=C(NCC1CCCCC1)c1nnn(-c2ccc(Br)cc2)n1 | -0.9526%
C[C@@H]1CN(c2ccc3c(Cl)ccnc3c2F)CC(C(N)=O)O1 (stereo partly specified) | -9.196%
COc1cnc(C2(O)CCN(C(=O)c3ccccn3)CC2)c(OC)n1 | 107.9%
Cc1c(C(C)Nc2ncnc3sccc23)cnn1C (stereo unspecified) | -5.704%
CCn1nccc1CNC(=O)NC1CCCCC1 | 13.66%
O=C(C1CCS(=O)(=O)CC1)N1C[C@H]2CC[C@@H]1CN(Cc1ccccc1)C2 | -12.98%
N#Cc1cccc(OC2CCN(C(=O)c3cncc(O)c3)CC2)c1 | -9.362%
Cl.O=C(C1CCC1)N1C[C@@H](c2ccsc2)[C@@H]2CN(C3CCCC3)CC[C@@H]21 | 127.5%
CNS(=O)(=O)c1ccc(CNC(=O)NCc2cc[nH]n2)cc1 | -14.1%
Cc1noc(C)c1CN(C)CC1CC(C2CCCCC2)=NO1 (stereo unspecified) | 7.193%
Cc1nc(C)n(CC2CCCN(CCOc3cccc(C#N)c3)C2)n1 (stereo unspecified) | -2.683%
O=c1n(CC2CC2)nc(C2CCNCC2)n1Cc1ccccc1 | 0.2019%
CCCNC(=O)CCC(=O)Nc1cc2sc(C)nc2cc1OC | 9.826%
CS(=O)(=O)NC1CCN(C(=O)NCCNc2ccccn2)CC1 | 2.154%
COCC1CN(Cc2ccc(OC)cc2)Cc2nnn(CC3CC3)c21.O=C(O)C(F)(F)F (stereo unspecified) | -5.304%
O=C(O)C(F)(F)F.O=C(O)C(F)(F)F.O=C(O)C(F)(F)F.c1cncc(CN2CCC3(CC2)CC(c2cccnc2)CO3)c1 (stereo unspecified) | 108.2%
CCCS(=O)(=O)N1CCN(c2ccnc(N3CCCCC3)n2)CC1 | -4.762%
O=C(CSCc1ccccn1)N(Cc1ccsc1)C1CC1 | -10.63%
O=C(NCc1nnc2n1CCCC2)N1CCc2sccc2C1 | 127.9%

SMILES | Percent Effect
CCc1nc(Cn2ccnc2-c2nccn2C)no1 | 0.7793%
CN(Cc1cnn(-c2ccccc2)n1)CC1CCCN1c1cccnn1 (stereo unspecified) | 15.2%
CCc1cnc(NCCS(=O)(=O)N(C)C)nc1 | -13.3%
O=C(O)c1ccccc1-c1c(-c2ccccc2)ncn1CC1CCCO1 (stereo unspecified) | -2.227%
Cc1nc(NC(=O)CN2C(=O)c3ccccc3NC2C(C)C)sc1C (stereo unspecified) | 126.1%
CC(C)(C)c1nc(CN(Cc2cccs2)C2CCS(=O)(=O)C2)no1 (stereo unspecified) | 9.766%
O=c1c2cccc(F)c2ncn1CCN1CCNCC1 | -5.542%
Cc1noc(C(C)Nc2ccc3oc(C)nc3c2)n1 (stereo unspecified) | 8.533%
C/C=C(\C)CN1C[C@H](NC(=O)c2cnc(O)cn2)C[C@H]1C(=O)NCC | -10.14%
O=C(O)C(F)(F)F.O=C(O)C(F)(F)F.c1cc2nc(C3CCN(CC4CC4)CC3)nn2cc1N1CCCC1 | -8.773%
CC(C)CN1CCC2(C=C(C(=O)N(C)C)c3ccccc32)CC1.O=C(O)C(F)(F)F | 90.84%
O=C(c1cccc(F)c1F)N1CCn2c(nnc2C(F)(F)F)C1 | -8.426%
Cl.Cl.Cl.c1cnc(NCc2cncc3c2CCN(Cc2cccnc2)C3)nc1 | 11.16%
Cc1ccc(CN2CCC3(CC(C(=O)NCC4CC4)=NO3)C2)s1 (stereo unspecified) | -2.379%
CN1CCCCC(C2CCN(S(=O)(=O)c3cn(C)cn3)CC2)C1=O (stereo unspecified) | 106.2%
CC(=O)N1CCC(c2[nH]ncc2S(C)(=O)=O)CC1 | 87.45%
CCS(=O)(=O)N1CCC2(CC1)CC(COC)N(c1ncccn1)C2.O=C(O)C(F)(F)F (stereo unspecified) | -2.955%
Cc1cc(=O)n(C)cc1NC(=O)NCc1cccc(F)c1 | 28.52%
Cc1nc(C)n(CC2CCCN(CC(=O)N3CCCC3)C2)n1 (stereo unspecified) | 118.1%
CS(=O)(=O)N1CCC(Oc2ccc(C(=O)NCCC(N)=O)cc2Cl)CC1 | -24.14%
CN1CCN(c2cc(CNCc3cccc4c3OCO4)ccn2)CC1 | 11.73%
COCCS(=O)(=O)Cc1nnnn1-c1ccccc1 | 8.083%

SMILES | Percent Effect
CS(=O)(=O)N1CC[C@]2(C[C@H](Oc3ccccn3)CO2)C1.O=C(O)C(F)(F)F | 1.633%
O=C(Nc1cccc(C(F)F)c1)N[C@@H]1C=C[C@H](CO)C1 | -9.569%
CCN(CC)S(=O)(=O)NCc1ccc(-c2ccc(C(N)=O)c(C)n2)cc1 | 82.68%
N#Cc1ccccc1CN1C[C@H]2CC[C@@H]1CN(C(=O)c1cccnc1)C2 | -5.944%
O=C(O)c1ccnc(-c2ccnc(N3CCC(F)(F)CC3)n2)c1 | -4.386%
COC(=O)c1ccc(Cl)c(NS(=O)(=O)c2cnn(C)c2)c1 | -1.605%
Cc1cc(-c2ccc(C(C)N3CCCCC3)cc2)cnc1N (stereo unspecified) | 11.64%
Cc1cc(C)n(-c2ccc(N3CCC4(CC3)OCC(C)O4)nc2)n1 (stereo unspecified) | 14.39%
FC(F)(F)COCCN1CCc2cncnc2C1 | -42.17%
CCn1cc(CN2CCCN(C(=O)C3(C#N)CCCCC3)CC2)cn1 | -13.94%
Cc1[nH]c2ccccc2c1-c1ccnc(NCCN2CCOCC2)n1 | 0.04004%
Cn1cnc2c1C(COCC1CC1)CN(C(=O)c1ccsc1)C2 (stereo unspecified) | -2.938%
NC(=O)C1=NC2=NS(=O)(=O)c3ccccc3N2N1Cc1ccc(Cl)cc1 | 1.46%
O=C1NC2(Cc3ccccc31)CN(CC1CCNC1)C2 (stereo unspecified) | 109.8%
Cc1nn(C)c(C)c1S(=O)(=O)NCC1(C(N)=O)CCOCC1 | 87.99%
CSc1ccc(NC(=O)NCc2nncn2C2CC2)cc1F | 6.164%
O=C(c1ccccn1)N1CCN(C(c2ccccc2)C(F)(F)F)CC1 (stereo unspecified) | 20.54%
COCC(=O)N1CCOCC2(CCN(Cc3cccs3)C2)C1.O=C(O)C(F)(F)F (stereo unspecified) | 92.34%
